Data published in the OligoGym collection.

target: ZNF250; experiment: pooled miR-30 sensor sort-seq; sequence = guide strand; conditions: shRNA
Note: reference of the scale not given here.

Row | Sequence | sensor-assay potency score (higher = more potent)
1 | TAAGACCTGAACTTCACGGTGG | 0.671
2 | TGTATTTTGACTCTCTCCCTTG | -0.459
3 | TTTGTGACACTGAATCGCCAAA | -1.66
4 | TTATTTTCTTGATCAATCCTCC | 0.32

target: ZNF259; experiment: as above; conditions: shRNA

Row | Sequence | sensor-assay potency score (higher = more potent)
5 | TCAGTCTTCACCACTTCTCTGT | 0.0434
6 | TCACACTTGCATCACAAGCTGT | -0.681
7 | TAACACAATAGGCTCACACTTG | -0.434
8 | TTGTACTAGCTTCATGTTGGTC | -0.732
9 | TAAACTCCTGTAGTCTCTCCGT | -0.469
10 | TTGTAGTGTGTGATCACCAGGG | 0.392
11 | TTTTCCACAAAACTGTTCCCTG | -0.697
12 | TTGCAGTAACAGTTCATGCATA | -0.757
13 | TTCTGAGATCTTCCTCTTCTGG | -1.55
14 | TTCATTTCTGAGATCTTCCTCT | 0.123
15 | TTCGATGATCTGGTCCATCTTC | -0.231
16 | TTCAGTTTGACAATGAACTCAT | 0.875

target: ZNF263; experiment: as above; conditions: shRNA

Row | Sequence | sensor-assay potency score (higher = more potent)
17 | TTGAAGCTCGGTGACTCTCGTG | -0.044
18 | TTCAGTGCAGTCCACACCCATA | -1.37
19 | TTTTATGCCAATCCTCTGCTGC | 0.0855
20 | TTTGGCTGCAGTTCCTTCGGTC | 0.0507
21 | TACACAGTCTTTCAGCTGCATG | -1.42
22 | TAAGGTAAACTGGACAGTCAGG | -0.825
23 | TTTCAGTGCAGTCCACACCCAT | -0.797
24 | TTATAGGGTCTCTCTCCCGTAT | -0.848
25 | TTATCAGACACCTACTTCCTCT | -0.271
26 | TGAAGCTCGGTGACTCTCGTGC | 0.166

target: ZNF300; experiment: as above; conditions: shRNA

Row | Sequence | sensor-assay potency score (higher = more potent)
27 | TTGCTCTTATAACAACTCGGTA | -1.42
28 | TGAGTTGTGACTTCTTAGCAAA | -1.22
29 | TTTTTTTCTTGAATTGCTCTTA | 0.496
30 | TTCCACATTCAGAACAATCATA | -0.99
31 | TTAGTCTTAACATCTAATGCTT | -0.171
32 | TAAAACAAGGTCTGACTTCTGA | -0.123
33 | TTCTGTATGCTTAACTTGCTGT | -0.0649
34 | TAGTCTTAACATCTAATGCTTC | -0.419
35 | TTACTGAATCTGATCAACCTAT | -0.267
36 | ATGAGTTCTGTCTTCCTGCTGA | 0.161

target: ZNF322A; experiment: as above; conditions: shRNA

Row | Sequence | sensor-assay potency score (higher = more potent)
37 | TATGAGTCAACTAACTATGAGA | -0.783
38 | TAAGACAGGAGCTTCTACCAAA | -0.88
39 | TTTTTCACCAATGTGTACTGTC | 0.583
40 | TTCACCAATGTGTACTGTCTGA | -0.693
